Screening data deposited in PubChem by National Center for Advancing Translational Sciences (NCATS).
IMPase Li inh: qHTS Assay for Identifying the Cell-Membrane Permeable IMPase Inhibitors: Potentiation with Lithium | CHO-M1 cells, IP1 TR-FRET (IP-One), carbachol + lithium | actives 0.35% (n = 210,000) | Potency, µM (titrated, usually from 59.4 µM), usual class: inhibitors;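 also: IP1 builds up when IMPase is blocked and the TR-FRET signal falls; nearly all actives have a fitted effect of over 50% in size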
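Concentration–response in CHO-M1 cells, lithium-potentiated; 30 min at 37C. IP1 detected by competitive TR-FRET after 10 min lysis at RT. Hill-fitted AC50.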
IMPase cell inh: qHTS Assay for Identifying the Cell-Membrane Permeable IMPase Inhibitors; Inositol monophosphatase 1 (Rattus norvegicus), P97697; CHO-M1 cells, IP1 accumulation, HTRF TR-FRET ratio; 120,000 tested, under 10 active; inhibition (IP1 accumulation), % at 46.1 µM; active = well fitted curve in the direction sought with a large enough effect in the signal ratio, not every such curve was filed as active; inconclusive = small, poorly fitted or top-dose-only effect, or a change in a side signal; inactive = no such curve, though single readings can be large or run the other way; the % refers to the signal ratio;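 also: cells stimulated with carbachol in lithium chloride buffer; higher means more IMPase inhibition seen as more IP1 and lower FRET ratio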
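Carbachol-driven Gq signalling in CHO-M1 cells (2000/well) generates IP1. Compounds that block IMPase raise IP1 and so reduce the FRET signal from Eu-anti-IP1 and d2-IP1 after a 10 min room-temperature lysis.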
ALOX15B inhib: qHTS Assay for Inhibitors of 15-hLO-2 (15-human lipoxygenase 2). Polyunsaturated fatty acid lipoxygenase ALOX15B (Homo sapiens), O15296. purified 15hLO-2, xylenol orange hydroperoxide absorbance. Potency, µM (titrated, usually from 57.1 µM), actives largely listed as inhibitors. actives 0.56% (n = 110,000). AID 881, 2007; also: nearly all actives have a fitted effect of over 60% in size
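Purified human 15hLO-2 (50 nM final) preincubated with compounds 15 min at room temperature in 25 mM Hepes pH 7.5, 0.01% Triton X-100, then 45 uM arachidonic acid added for 90 min; hydroperoxide detected via ferrous/xylenol orange, 573/405 nm absorbance ratio.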
ALOX12 inhib: qHTS Assay for Inhibitors of 12-hLO (12-human lipoxygenase) | Polyunsaturated fatty acid lipoxygenase ALOX12 (Homo sapiens), P18054 | purified 12-hLO, xylenol orange hydroperoxide absorbance | Potency, µM (doses to about 57.1 µM), usual class: inhibitors | actives 0.12% (n = 150,000) | AID 1452, 2008; also: nearly all actives have a fitted effect of over 55% in size
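Hydroperoxide formation by human 12-lipoxygenase from 40 uM arachidonic acid was followed colorimetrically via ferric-xylenol orange complex, using the 573/405 nm absorbance ratio. Enzyme concentration was 150 nM, with 30 min reaction at room temperature.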
PNC inhibitor: High Content Assay for Compounds that inhibit the Assembly of the Perinucleolar Compartment. PC3M PTB-GFP, PNC prevalence imaging, 16 h; active compounds read low. activity change (PNC), negative = inhibition, % at 10 µM. actives 3.1% (n = 140,000);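 active = readout at or below -70, meaning at least 70% loss of cells showing the perinucleolar compartment, a nuclear body marking cancer cells; inconclusive = readout between -30 and a set limit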
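Read-out is percentage of cells bearing a perinucleolar compartment, from automated 20x imaging of fixed, Hoechst-stained PC3M PTB-GFP cells. Cells were seeded 4 h, then exposed 16 h to compound (23 nl of library stock) in duplicate plates.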
Each line names hits and unclear results; the compound was inactive in the other large screens. This excerpt belongs to a sample that is enriched for hits. Unless noted, calls follow the shape of the dose curve; as a rule, active = well fitted curve in the direction sought with a large enough effect; inconclusive = small, poorly fitted or top-dose-only effect, or another doubt; inactive = no such curve, though single readings can be large; an effect the other way counts as inactive or inconclusive.

C/C=C(\C)C(=O)O[C@@H]1C(C)=C2[C@H]([C@@H]1OC(=O)CCCCCCC)[C@@](C)(OC(C)=O)C[C@@H](OC(=O)CCC)[C@@]1(O)[C@H]2OC(=O)[C@]1(C)O	none (no result: IMPase Li inh, PNC inhibitor)
CC[C@H](CO)NC(=O)[C@@H]1C=C2c3cccc4c3c(cn4C)C[C@@H]2N(C)C1	none (no result: IMPase Li inh, PNC inhibitor)
O=C(CCCOc1ccc(Cl)cc1Cl)N1CCC2(CC1)OCCO2	none
O=C(NC1(C(F)(F)F)Oc2ccccc2O1)N1CCC2(CC1)OCCO2	PNC inhibitor -119 (no result: ALOX15B inhib)
COc1ccc(C(C)=O)cc1CC(C(=O)c1ccc(F)cc1)N(C)C (stereo unspecified)	PNC inhibitor -93 (no result: ALOX15B inhib)
COc1ccc(C(C)=O)cc1CC(C(=O)c1ccc(C)c(C)c1)N(C)C (stereo unspecified)	none (no result: ALOX15B inhib)
CC(=O)NC(Cc1ccc(N(CCCl)CCCl)cc1)C(=O)O (stereo unspecified)	none (no result: ALOX15B inhib)
CC1(C)Cc2c(sc3c2C(=O)NC(c2cccnc2)N3)CO1 (stereo unspecified)	PNC inhibitor -101
C=CCc1c(C)[nH]c(=S)c(C#N)c1C	ALOX15B inhib 13µM
C[C@@H]1Cc2cc3c(cc2C(c2ccc(N)cc2)=NN1)OCO3	none (no result: IMPase Li inh, PNC inhibitor)
CCOC(=O)C(NC(C)=O)C(OC(C)=O)c1cccc(N(CCCl)CCCl)c1 (stereo unspecified)	PNC inhibitor -119 (no result: ALOX15B inhib)
Cc1cccn2c(NCC3CCCO3)c(C(C)C)nc12 (stereo unspecified)	PNC inhibitor -127
O=C(NC1(C(F)(F)F)Oc2ccc(Cl)cc2O1)N1CCC2(CC1)OCCO2 (stereo unspecified)	ALOX15B inhib 7.9µM, ALOX12 inhib inconclusive
CC(C)N[C@@H](C)Cc1ccc(I)cc1	none (no result: IMPase Li inh, PNC inhibitor)
CCCN1CCC[C@H](c2cccc(C#N)c2)C1	none (no result: IMPase Li inh, PNC inhibitor)
Cc1ccccc1CN1CCN(C(=O)Cc2ccccc2)CC1	none (no result: IMPase cell inh, ALOX15B inhib, ALOX12 inhib, PNC inhibitor)
CCC(=NCc1ccc2c(c1)OCO2)c1c(O)n(C2CCCCC2)c(=O)[nH]c1=O	PNC inhibitor -83
CN(C)C1C(=O)C(C(N)=O)=C(O)[C@@]2(O)C(=O)C3=C(O)c4c(O)cccc4[C@@](C)(O)C3[C@H](O)C12 (stereo partly specified)	IMPase Li inh 3.2µM (no result: IMPase cell inh, ALOX15B inhib, ALOX12 inhib, PNC inhibitor)
Cc1c2ccncc2c(C)c2c1[nH]c1ccccc12	ALOX12 inhib inconclusive, PNC inhibitor -115
O=C1NC(c2cccnc2)Nc2sc3c(c21)CCCC3 (stereo unspecified)	PNC inhibitor -100 (no result: ALOX15B inhib)
O=C(Cc1ccccc1)N1CCN(Cc2ccccn2)CC1	PNC inhibitor -84 (no result: ALOX15B inhib)
CC12CN3CC(C)(CN(C1)C3c1cccnc1)C2=O (stereo unspecified)	none
COc1cc2c(cc1OC)[C@]13CC[N@+]4(C)CC5=CCO[C@H]6CC(=O)N2[C@@H]1C6[C@@H]5C[C@]34O (stereo partly specified)	none (no result: IMPase cell inh, ALOX15B inhib, ALOX12 inhib, PNC inhibitor)
c1ccc2c(c1)CC1CNCc3cccc(c31)S2 (stereo unspecified)	PNC inhibitor -117 (no result: IMPase cell inh, ALOX15B inhib)
CCC(=NCCO)c1c(O)n(C2CCCCC2)c(=O)[nH]c1=O	none
O=C(O)/C=C\c1ccc[c]([Sb])c1	none (no result: IMPase cell inh, ALOX15B inhib, ALOX12 inhib, PNC inhibitor)
O=S(=O)(NCCO)c1cc[c]([Sb](=[O])([OH])[OH])cc1	none (no result: IMPase Li inh, IMPase cell inh, PNC inhibitor)
